Results filed as inconclusive are left out. Where a call stands in place of a potency, no number is given. Calls of active or inactive are those of the source. Calls follow the shape of the dose curve; as a rule, active = well fitted activation curve with a large enough effect; inconclusive = small, poorly fitted or top-dose-only effect; inactive = no such curve, though single readings can be large or run the other way.

Sequence of Rap guanine nucleotide exchange factor 3 (Homo sapiens) (O95398 whole entry, looked up): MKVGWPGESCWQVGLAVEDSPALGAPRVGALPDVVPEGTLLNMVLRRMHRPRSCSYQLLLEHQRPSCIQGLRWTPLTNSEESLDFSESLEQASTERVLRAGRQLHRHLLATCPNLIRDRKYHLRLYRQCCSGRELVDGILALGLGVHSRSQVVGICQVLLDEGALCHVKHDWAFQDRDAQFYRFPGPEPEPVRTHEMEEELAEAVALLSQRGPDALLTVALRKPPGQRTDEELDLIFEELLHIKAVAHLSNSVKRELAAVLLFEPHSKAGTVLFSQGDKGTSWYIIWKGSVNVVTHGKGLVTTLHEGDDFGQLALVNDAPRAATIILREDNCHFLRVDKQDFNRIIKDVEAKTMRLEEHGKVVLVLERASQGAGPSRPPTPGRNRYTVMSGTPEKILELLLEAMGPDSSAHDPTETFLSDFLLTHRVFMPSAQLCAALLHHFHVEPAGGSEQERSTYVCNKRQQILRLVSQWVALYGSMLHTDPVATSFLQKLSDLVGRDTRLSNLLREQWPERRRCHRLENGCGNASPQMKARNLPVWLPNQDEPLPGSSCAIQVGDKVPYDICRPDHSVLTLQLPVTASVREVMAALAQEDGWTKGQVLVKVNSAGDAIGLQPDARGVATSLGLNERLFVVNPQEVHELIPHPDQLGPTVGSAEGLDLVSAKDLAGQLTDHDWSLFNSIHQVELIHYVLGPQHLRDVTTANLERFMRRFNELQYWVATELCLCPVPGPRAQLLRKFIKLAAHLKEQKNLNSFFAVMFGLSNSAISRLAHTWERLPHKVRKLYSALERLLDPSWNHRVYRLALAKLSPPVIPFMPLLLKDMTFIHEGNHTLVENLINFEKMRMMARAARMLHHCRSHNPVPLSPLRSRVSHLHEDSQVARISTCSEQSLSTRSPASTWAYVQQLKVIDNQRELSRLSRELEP

The assay addresses Rap guanine nucleotide exchange factor 3 (Homo sapiens) (UniProt O95398). In words: Confirmatory qHTS for agonist of cAMP-regulated guanine nucleotide exchange factor 3 (EPAC1) (AID 1645881).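 Also: EPAC1 catalysed release of BODIPY-GDP from Rap1B seen as fluorescence loss; nearly all actives have a fitted effect of over 75% in size.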 The following applies: EPAC1 Rap1B BODIPY-GDP exchange fluorescence; series mostly up to 154 µM.
For `COC(=O)[C@]12CCCCC=C1N(Cc1ccco1)C(=O)[C@H](CC(=O)NCc1cccs1)C2`, the Potency entry was “inactive”.

Take `CCc1cc(-c2n[nH]c(C)c2-c2ccccc2Cl)c(O)cc1OC`: the Potency entry is “inactive”.

On to `Cc1ccc(C2c3c(-c4cc(C)ccc4O)n[nH]c3C(=O)N2Cc2ccco2)cc1` (stereo not given), for which the Potency result was “inactive”.

On to `C[C@H](CO)N1C[C@H](C)[C@H](CN(C)Cc2cccc(O)c2)OCc2ccccc2-c2c(n(C)c3ccccc23)C1=O`, for which the Potency result is “inactive”.

Consider `O=C1NC[C@H](Cc2ccccc2)N(C[C@@H]2CCCN2C[C@H](Cc2ccc(O)cc2)N2C[C@H](Cc3ccc(O)cc3)N(CC3CCCCC3)C(=O)C2=O)C1=O`, for which the Potency entry was “inactive”.

As to `Cc1nc2c(OCc3ccc(OC(F)F)cc3)cccn2c1N(C)C(=O)CCC1CCCC1`, the Potency result was “inactive”.

Turning to `COc1ccc(SC[C@H](C)CN2CC[C@H](C(C)(C)C)CCC2=O)cc1`, the Potency entry is “inactive”.

Regarding `CCc1nc2ccc(C(=O)Nc3ccc(OC)c(OC)c3)cn2c1N(C)CCC(C)C`, the Potency result was “inactive”.

Take `NC(=O)c1c(NC(=O)CSc2nnc(-c3ccco3)n2N)sc2c1CCCC2`: the Potency result was “inactive”.

In the case of `Cc1cc(C)cc(OCC(=O)OCC(=O)NC2CCCCCCC2)c1`, the Potency result is “inactive”.

Turning to `CN(CC(=O)Nc1ccc(Cl)c(C(F)(F)F)c1)CC(=O)NC1CCCCC1`, the Potency entry is “inactive”.

Take `CC(C)Oc1cc(F)ccc1-c1cc(C(=O)Nc2ccc(C(C)C)cc2)[nH]n1`: the Potency result was “inactive”.

`O=C1CCCC2=C1CC(C(=O)OCc1ccccc1)C(=O)N2Cc1ccccc1` (stereo not given): the Potency entry is “inactive”.

For the compound `Cc1ccccc1CN1C(=O)C(C)Sc2ccc(-c3ccco3)cc21` (stereo not given), the Potency entry was “inactive”.

Consider `COc1cc(S(=O)(=O)NC2CCCCC2C)ccc1Cl` (stereo not given), for which the Potency result is “inactive”.

These data come from PubChem BioAssay (NCATS).
